Measurements taken from PubChem BioAssay (NCATS).
Results filed as inconclusive are left out. Entries that show only a call come without a potency. Active and inactive are the calls of the source. Calls follow the shape of the dose curve; as a rule, active = well fitted inhibition curve with a large enough effect; inconclusive = small, poorly fitted or top-dose-only effect; inactive = no such curve, though single readings can be large or run the other way.

Molecular target: Cytochrome P450 3A4 (Homo sapiens) (UniProt P08684)
Sequence (P08684 whole entry, looked up): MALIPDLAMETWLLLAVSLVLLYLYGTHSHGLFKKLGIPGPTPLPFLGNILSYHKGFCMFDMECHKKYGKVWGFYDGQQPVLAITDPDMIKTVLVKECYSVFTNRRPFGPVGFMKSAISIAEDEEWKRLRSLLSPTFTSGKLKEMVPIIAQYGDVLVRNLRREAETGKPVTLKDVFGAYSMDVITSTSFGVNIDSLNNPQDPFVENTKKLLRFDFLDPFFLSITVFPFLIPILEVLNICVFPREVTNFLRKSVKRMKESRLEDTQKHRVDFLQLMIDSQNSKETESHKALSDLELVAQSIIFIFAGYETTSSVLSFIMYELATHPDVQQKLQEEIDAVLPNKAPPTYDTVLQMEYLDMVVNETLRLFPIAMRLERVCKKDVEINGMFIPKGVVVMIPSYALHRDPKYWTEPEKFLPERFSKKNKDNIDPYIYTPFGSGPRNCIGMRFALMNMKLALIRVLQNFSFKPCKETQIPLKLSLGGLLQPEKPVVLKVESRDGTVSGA
Test: qHTS Assay for Inhibitors and Substrates of Cytochrome P450 3A4 (AID 884); also: nearly all actives have a fitted effect of over 50% in size
Conditions: recombinant CYP3A4, Luciferin-PPXE luminescence; series mostly up to 57.1 µM
In short: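 20 nM human CYP3A4 with 25 uM Luciferin-PPXE (at KM) in 200 mM KPO4, preincubated 10 min with compound; NADPH regeneration started a 60 min RT reaction. Luciferin detected by luminescence, normalized to 57 uM ketoconazole as full inhibition.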
Potency is read from the fitted curve at half-maximal effect.

| SMILES | Potency |
| --- | --- |
| CN(N=O)C(=O)N[C@H]1C(O)C(O)C(CO)O[C@@H]1O (stereo not given in full) | inactive |
| Nc1nc(=O)n(C2OC(CO)C(O)C2O)cc1Cl (stereo not given) | inactive |
| Cn1c(=O)[nH]c(=O)c2[nH]cnc21 | inactive |
| Nc1ncnc2c1[nH]c(=O)n2C1CC(O)C(CO)O1 (stereo not given) | inactive |
| Nc1nc2c(ncn2C2CC(O)C(CO)O2)c(=O)[nH]1 (stereo not given) | inactive |
| O=c1c(-c2ccc(O)cc2)coc2c(C3OC(CO)C(O)C(O)C3O)c(O)ccc12 (stereo not given) | inactive |
| CC1(C)CC[C@]2(C(=O)O)CC[C@@]3(C)C(=CCC4[C@@]5(C)CCC(O)C(C)(C)C5CC[C@@]43C)C2C1 (stereo not given in full) | inactive |
| CSCCC(N)C(=O)NC(CC(C)C)C(=O)NC(Cc1ccccc1)C(=O)O (stereo not given) | inactive |
| C=C1C(=O)C23C(O)C1CCC2[C@]12COC3(O)C(O)C1C(C)(C)CC[C@H]2O (stereo not given in full) | inactive |
| CC(=O)OC1CC2C(C)(C)C(=O)CC[C@]2(C)C2CC[C@]3(C)C(=CC(=O)OC3c3ccoc3)[C@]12C (stereo not given in full) | 6.31 µM (active) |
| Cc1cc(O)c(C)c(O)c1C(=O)O | inactive |
| COc1ccc(-c2cc(=O)c3c(OC(C)=O)cc(OC(C)=O)cc3o2)cc1 | 25.1 µM (active) |
| CCC1OC(=O)C(C)[C@@H](O[C@H]2C[C@@](C)(OC)C(O)C(C)O2)C(C)[C@@H](O[C@@H]2OC(C)CC(N(C)C)C2O)[C@@](C)(O)CC(C)C2NC(COCCOC)O[C@H](C2C)[C@@]1(C)O (stereo not given in full) | inactive |
| CC(=O)OC1CC[C@@]2(C)C3CC[C@@]4(C)C(CC5O[C@@]6(CCC(C)CO6)C(C)C54)C3CC[C@@H]2C1 (stereo not given in full) | inactive |
| O=C(O)C(S)[C@@H](S)C(=O)O (stereo not given in full) | inactive |
